Compounds with a hit are over-represented: about 12% of the library has one in this group of screens.
G9a inh: inhibitors of human histone lysine methyltransferase G9a; Q96KQ7; G9a H3K9 monomethylation, AlphaScreen, 2 h; Potency, µM (doses to about 102 µM), for the others: at the top dose activity, negative = inhibition, hits mostly inhibitors; 8.8% of 350,000 active; AID 504332; note: % is set by controls: 0 for no effect and ±100 for the full control effect; nearly all actives have a fitted effect of over 75% in size
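Readings reflect AlphaScreen signal from monomethyl-H3K9 antibody detection. HMT at 20 nM; substrate b-H3K9 500 nM; cofactor SAM 20 uM; 2 h RT reaction; compounds tested as titrations in qHTS with 15 min preincubation.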
PLK1 PBD block: PLK1 (human) polo-box domain binding inhibition; Potency, µM, for inactives: max response, negative = inhibition, most hits filed as inhibitors; P53350; 2.8% of 360,000 active; Plk1 PBD binding of FITC phosphopeptide, fluorescence polarization; note: series mostly up to about 57 µM; % is set by controls: 0 for no effect and ±100 for the full control effect; nearly all actives have a fitted effect of over 65% in size
Sfp PPTase inh: inhibitors of Bacillus subtilis Sfp phosphopantetheinyl transferase. Q9F4F7. Biochemical Sfp PPTase activity, qHTS. Potency, µM, for inactives: largest response in the series, negative = inhibition, most hits filed as inhibitors. 3.5% of 310,000 active. AID 1490;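 note: the enzyme is Sfp with the accession as filed and its product quenches rhodamine fluorescence; 0% = enzyme reaction without inhibitor and -100% = no enzyme wells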
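Sfp 15 nM + cpd, 15 min RT; start w/ rhodamine-CoA 5 uM, BHQ-2-YbbR 12.5 uM (final); 50 mM Hepes pH 7.6, 10 mM MgCl2, 0.01% NP-40, 0.01% BSA; read 525/598 nm at 0 and 30 min.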
BAZ2B block: blocks human BAZ2B. Potency, µM (series often up to 114 µM), for inactives: at the top dose activity change, negative = inhibition, actives largely listed as inhibitors. Q9UIF8. 4.4% of 360,000 active. AlphaScreen BAZ2B-H3K14Ac peptide displacement; note: % is set by controls: 0 for no effect and ±100 for the full control effect; nearly all actives have a fitted effect of over 60% in size
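AlphaScreen displacement: compounds (up to 110uM) incubated 30 min at room temperature with a preformed 50 nM BAZ2B/50 nM biotinylated H3K14Ac peptide complex in PBS pH 7.4 with Tween-20. Donor and acceptor beads at 10 ug/mL final added, 20 min light-protected before reading.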
JMJD2A Tudor inh: blocks the human JMJD2A Tudor domain; O75164; AlphaScreen JMJD2A-Tudor / H3K4me3 peptide binding; Potency, µM (highest dose often 114 µM), for the others: at the highest dose activity change, negative = inhibition, hits mostly inhibitors; 4.4% of 390,000 active; AID 504339; note: % is set by controls: 0 for no effect and ±100 for the full control effect; nearly all actives have a fitted effect of over 50% in size
HP1b chromo inh: blocks HP1-beta chromodomain binding to methylated histone tails; Potency, µM (doses to about 114 µM), inactives show at the top dose activity change, negative = inhibition, usual class: inhibitors; AlphaScreen HP1-beta / biotin-H3K9me3 peptide binding; 0.56% of 390,000 active; AID 540317; note: nearly all actives have a fitted effect of over 70% in size
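AlphaScreen: HP1-beta (50 nM) preformed 30 min with biotin-H3(1-18)K9me3 peptide (50 nM) in PBS pH 7.4, 0.01% Tween-20. Compound added for 30 min at RT, then streptavidin donor/nickel chelate acceptor beads (10 ug/mL) for 30 min.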
Numbers without * were called inactive; ? = inconclusive; . = no result shown; [ ] = remark or other dose. Calls come from the whole dose curve; as a rule, active = well fitted curve in the direction sought with a large enough effect; inconclusive = small, poorly fitted or top-dose-only effect, or another doubt; inactive = no such curve, though single readings can be large; an effect the other way counts as inactive or inconclusive. Potency is the fitted concentration of half-maximal effect.

SMILES	G9a inh	PLK1 PBD block	Sfp PPTase inh	BAZ2B block	JMJD2A Tudor inh	HP1b chromo inh
O=C1C(Cl)=C(NCCCO)C(=O)c2ccccc21	27.9%[2.33 µM]	-9.2%	-0.3%	?	-29.6%	?
COc1ccccc1NC(=O)Cn1c(=O)n(-c2ccc(C)cc2)c(=O)c2ccc(C(=O)NCc3ccco3)cc21	-7.2%[59 µM]	.	.	-11.9%	-14.0%	11.0%
Cc1ccc(CNC(=O)Nc2cccs2)cc1	?	-9.9%	17.8µM*	-7.2%	-25.4%	-15.3%
CCOc1ccc(-c2cn3c(n2)sc2cc(C(=O)N4CCCC(C)C4)ccc23)cc1 (stereo not drawn)	16.4%[59 µM]	.	.	1.5%	-4.4%	19.5%
S=c1[nH]nc(COc2ccc(Cl)cc2)n1-c1ccccc1	14.5%[0.501 µM]	-2.9%	13.0%	-5.3%	-18.6%	22.9%
Cc1cc2oc(C(=O)Nc3c(C)n(C)n(-c4ccccc4)c3=O)cc(=O)c2cc1C	-7.7%[59 µM]	.	.	-13.6%	-10.8%	12.2%
Cc1ccc(N=Nc2c(N)nn3c(N)c(C#N)c(C)nc23)cc1	-39.0%	-7.5%	-4.8%	-38.6%	56.2µM*	65.8%
O=[N+]([O-])c1ccc(Cl)c(/C=N/N2CCN(Cc3ccc(Cl)cc3)CC2)c1	10µM*	0.1%	-2.8%	22.4µM*	23.2%	23.3%
CCn1c(C(=O)N2CCC(C(=O)NCCc3ccc(C)cc3)CC2)cc2sccc21	2.1%[59 µM]	.	.	-17.5%	-16.0%	19.7%
COc1ccc(-n2c(=O)c3ccccc3c3ccccc3c2=O)cc1	10µM*	-14.9%	13.3%	-30.0%	4.8%	34.7%
CC1=NN(c2ccc(Cl)cc2)C(=O)/C1=C\c1cccn1-c1ccc(S(N)(=O)=O)cc1	10µM*	-16.1%	0.4%	10µM*	22.4µM*	?
O=C(CN(C(=O)C1CSC(=O)C1)c1ccc(F)cc1)NCc1ccc2c(c1)OCO2 (stereo not drawn)	8.1%	-13.5%	14.5%	-2.5%	-14.7%	-2.1%
CCOC(=O)CN1C(=O)/C(=C/c2c(F)cccc2Cl)Oc2ccccc21	160.0%	3.0%	-1.0%	67.6%	113.4%	137.3%
O=c1c2ccccc2c(/C=N/n2cnnc2)c(O)n1-c1ccccc1	-9.9%[12.7 µM]	-11.0%	15.4%	?	89.1µM*	19.1%
COc1ccc(N2C(=NC(=O)CCC3CCCC3)SC3CS(=O)(=O)CC32)cc1 (stereo not drawn)	-6.0%	2.8%	6.0%	-7.1%[57.1 µM]	3.0%	17.0%[57 µM]
C/C=C1\COC(C(=O)NCc2ccccc2)(C(F)(F)F)C=C1C=C(C)C (stereo not drawn)	.	1.9%	1.8%	.	47.9%	60.4%
Cc1cc(C)c(NC(=O)Cn2c(=O)n(CCC(=O)NCc3ccc4c(c3)OCO4)c(=O)c3ccccc32)c(C)c1	-7.5%[59 µM]	.	.	-3.4%	2.7%	10.3%
O=C(c1ccccc1)c1ccccc1	-17.9%[12.7 µM]	-1.4%	-2.3%	19.3%	7.5%	49.8%
Cn1c(=O)c(=O)n(C)c2cc(N3CCCC3)c(NC(=O)c3ccccc3F)cc21	4.2%[59 µM]	.	.	1.3%	-6.8%	24.4%
CCn1cc(C(=O)N(C)Cc2ccccc2)c(=O)c2cc(S(=O)(=O)N3CCCCC3)ccc21	-11.6%[59 µM]	.	.	.	-20.7%	32.1%
CCNC(=S)N1CCN(CC)CC1	25.1µM*	-21.4%	-17.0%	56.2µM*	3.16µM*	?
CNC(=O)c1c(NC(=O)c2ccc(S(=O)(=O)N3CCCC(C)C3)cc2)sc2c1CCC2 (stereo not drawn)	0.5%[59 µM]	.	.	-7.1%	-26.5%	6.0%[57 µM]
O=C(COc1ccccc1/C=C1\SC(=O)NC1=O)Nc1ccccc1	-49.3%	?	3.1%	.	-23.4%	1.8%
COc1cccc(CN2CCN(C(=O)c3ccco3)CC2)c1	20µM*	-4.9%	?	28.2µM*	28.2µM*	?
O=C(NCCC(=O)N1CCN(S(=O)(=O)c2ccc(Cl)cc2)CC1)Nc1ccccc1	50.1µM*	-0.1%	.	7.7%	-16.6%	8.5%
SMILES	G9a inh	PLK1 PBD block	Sfp PPTase inh	BAZ2B block	JMJD2A Tudor inh	HP1b chromo inh
CCOC(=O)c1nc(N)c(C(=O)OCC)[nH]1	24.9%[59 µM]	10.6µM*	26.0%	4.3%	-21.2%[11.4 µM]	-8.7%
COc1ccc2c(c1)C=C([C@@H]1C[C@H]3CN(c4ccccc4)C(=O)[C@]34CCCN14)CO2	56.2µM*	-13.6%	-4.3%	-25.8%	?	-12.7%
C=CCn1c(-c2cc(OC)c(OC)c(OC)c2)n[nH]c1=S	?	-4.2%	?	-4.3%	6.31µM*	11.3%
CN(C)c1ccc(C(CNC(=O)c2ccc(C(C)(C)C)cc2)N2CCCC2)cc1 (stereo not drawn)	15.8µM*	.	.	28.2µM*	44.7µM*	?
O=C(N/N=C\c1ccc(Br)o1)C1COc2ccccc2O1 (stereo not drawn)	?	16.8µM*	-1.1%	50.1µM*	39.8µM*	?
COc1ccc(-c2noc(CN3CCC(Cc4ccccc4)CC3)n2)cc1	16.7%	-3.8%	-2.5%	16.9%	1.9%	51.3%
COc1ccc2sc(N(Cc3cccnc3)C(=O)C3CCCCC3)nc2c1	3.3%[59 µM]	.	.	-18.6%	-7.5%	38.6%
COc1ccc(-n2c(Cc3cccn3C)nnc2SCC(=O)Nc2ccccc2F)cc1	50.1µM*	-6.8%	-8.2%	?	?	-25.2%
CC(=O)c1ccc(NC(=S)Nc2cccc(S(=O)(=O)Nc3c(C)n(C)n(-c4ccccc4)c3=O)c2)cc1	?	23.8µM*	22.4µM*	.	-21.8%	16.0%
O=C(CCN1C(=O)c2ccccc2C1=O)N1CCN(Cc2ccc(Cl)cc2Cl)CC1	39.8µM*	-7.7%	-5.3%	3.8%	-19.3%	14.5%
CC(C)c1ccc(NC2CCCN(C(=O)c3ccc4nccnc4c3)C2)cc1 (stereo not drawn)	79.4µM*	-7.1%	12.5%	-26.2%	-25.4%	13.0%
CCOC(=O)[C@H]1[C@H]2COc3ccc(OC)cc3[C@@H]2N2C(=O)[C@H](C)NC(=O)[C@@]12C	0.4%[0.501 µM]	-4.1%	.	14.3%	-26.8%	13.6%
O=C(OCC(=O)N1CCCc2ccccc21)c1ccccc1[N+](=O)[O-]	?	0.9%	.	-10.8%	-17.9%	9.0%
O=C(N/N=C/c1cc([N+](=O)[O-])ccc1O)C1C2CCCCC21 (stereo not drawn)	?	.	24.6%	44.7µM*	.	.
CCCc1cc(CN2CCOCC2)c(O)c(CN2CCOCC2)c1O	.	6.7µM*	.	.	11.2µM*	25.1µM*
CC(C)(C)c1ccc(NS(=O)(=O)c2ccc(N)cc2)cc1	?	-8.5%	-20.1%	-12.0%	-23.5%	19.9%
COc1ccc(C2=Nc3ccc(C)cc3NC(c3ccc(Cl)cc3)=N2)cc1	7.0%[59 µM]	.	.	-1.8%	-23.6%	11.2%
Cc1ccc(S(=O)(=O)CCC(=O)OCc2nnc(-c3ccccc3)o2)cc1	.	-0.2%	.	.	-3.4%	25.8%
O=C(N/N=C/c1ccco1)C1COc2ccccc2O1 (stereo not drawn)	29.0%[59 µM]	-4.5%	14.9%	-24.3%	-10.0%	24.3%

Assay outcomes as filed in PubChem BioAssay.
